Compound activity from PubChem BioAssay.
Rows were chosen to be rich in hits. Some 0.9% of all compounds tested hit in one or more screens of this group.
Mtb betalactam: beta-lactam sensitization of Mtb H37Rv, H37Rv; M. tuberculosis H37Rv growth with meropenem, percent inhibition; inhibition, % at 25 µM; actives 0.27% (n = 330,000); AID 434955, 2010; call rule not given here;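 also: growth measured after seven days incubation then overnight dye step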
PfHsp40 rescue: rescue of yeast from PfHsp40 toxicity, primary screen, S. cerevisiae, ATP luminescence | S. cerevisiae expressing PfHsp40, growth rescue | growth rescue, % at 12.5 µM | actives 0.68% (n = 340,000); in the data active = growth rescue above about 28%, passing the limit was not always enough;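 also: yeast W303a lacking pdr1 and pdr3 grown in galactose medium; growth measured after three days at 30 °C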
ugtP null kill: growth inhibition of ugtP-null S. aureus, primary screen, RN4220 ugtP deletion, OD600; growth inhibition, % (concentration not given with the values); actives 0.54% (n = 330,000); AID 1259309, 2017; 16 h; in the data active = growth inhibition above about 68%
RN4220 kill: growth inhibition of S. aureus RN4220, primary screen, OD600. 16 h. inhibition, % (concentration not given with the values). actives 0.33% (n = 330,000). AID 1259311, 2017; in the data active = inhibition above about 85%
Mtb BioA inh: M. tuberculosis BioA enzyme inhibitors, primary screen, biochemical, plate reader, single point, HTS. 7,8-diaminopelargonic acid synthase BioA (Mycobacterium tuberculosis). purified M. tuberculosis BioA enzyme. inhibition, % at 9.99 µM. actives 0.096% (n = 360,000); in the data active = inhibition above about 40%
Hits are given with their value; . = inactive; / = no result shown; + = active, no number.

SMILES | Mtb betalactam | PfHsp40 rescue | ugtP null kill | RN4220 kill | Mtb BioA inh
COc1ccc(/C=C/c2ccc3cccc(O)c3n2)c(OC)c1OC | . | 33 | . | . | .
COc1cccc(C(=O)CC(=O)C(=O)Nc2ccc(C)cc2Cl)c1 | . | . | 86.9 | . | .
CCOC(=O)C1C2COc3ccc(Br)cc3C2N2C(=O)N(c3ccc(F)cc3)C(=O)[C@@]12C (stereo not given in full) | / | / | . | . | /
Cc1cccc(NC(=O)NNC(=O)c2cc3ccccc3cc2O)c1C | . | . | / | / | /
Cc1cccc(Nc2nc(N)c([N+](=O)[O-])c(N3CC(C)CC(C)C3)n2)c1 (stereo not given) | . | 64 | . | . | /
S=C(NCCCc1ccccc1)Nc1ccccc1Cl | . | 223 | . | . | /
O=C(O)CN1C(=O)/C(=C\c2ccccc2OCc2ccc(Cl)cc2Cl)SC1=S | . | 53 | . | . | .
CCOC(=O)c1cc(OC(=O)c2ccccc2)n(-c2ccccc2)n1 | . | 112 | . | . | .
O=C(Cc1ccccc1)NC(Cc1ccc(O)cc1)C(=O)O (stereo not given) | / | / | . | . | /
CC(=O)n1cc(C2C=C(C(=O)N3CCN(Cc4ccc5c(c4)OCO5)CC3)OC(OCCCCO)C2)c2ccccc21 (stereo not given) | / | / | . | . | /
Cc1nc2ccc(Cl)cc2c(=O)n1-c1ccc([N+](=O)[O-])cc1 | . | . | . | . | .
CC(C)CC(CNC(=O)OC(C)(C)C)NC(=O)c1nc[nH]c1C(=O)NC(CC(C)C)C(=O)CNCC(CC(C)C)NC(=O)c1nc[nH]c1C(=O)NC(Cc1c[nH]c2ccccc12)C(=O)OC(C)(C)C (stereo not given) | / | / | . | . | /
CCC[C@@H]1C[C@@H](C(=O)N[C@H]([C@@H](C)O)[C@H]2O[C@H](SC)[C@H](O)[C@@H](O)C2O)N(C)C1 (stereo not given in full) | . | . | / | / | .
CCCC1C[C@@]1(CCC)C(NP(=O)(c1ccccc1)c1ccccc1)c1ccc(C(=O)OC)cc1 (stereo not given in full) | / | / | . | . | /
O=C(O)c1cccc(Cn2c(Cl)c(C=NNc3ccccc3)sc2=O)c1 | / | / | 97 | 94 | /
CC(C)(C)c1ccc(C(=O)NC(=S)NNC(=O)c2cccs2)cc1 | . | 465 | 92 | 86 | .
COC(=O)C1CCN(C2CC(=O)N(c3cc(C)cc(C)c3)C2=O)CC1 (stereo not given) | . | 45 | . | . | /
O=C(NN=Cc1cccc([N+](=O)[O-])c1)c1cc(-c2cccnc2)nc2ccccc12 | . | . | . | . | .
Cc1cccc2[nH]c3c(N4CC=C(c5ccc(F)cc5)CC4)ncnc3c12 | . | / | 89 | . | .
CCCCCC=CCC(O)C=Cc1cccc(CC(O)CCCCO)n1 (stereo not given) | / | / | . | . | /
COC(=O)C1=C(c2ccccc2)CC2CCC1N2C(=O)NCc1ccc(C(F)(F)F)cc1 (stereo not given) | / | / | . | . | /
CCCCN1CC(=O)N2C3c4ccccc4OCC3C(C(=O)OCC)[C@]2(C)C1=O (stereo not given in full) | / | / | . | . | /
CN(C)c1ccc(-c2cc(O)c3ncccc3c2)cc1 | . | . | / | / | .
O=C(O)c1cccc(Cn2c(Cl)c(C=NNC(=O)c3cc4ccccc4cc3O)sc2=O)c1 | / | / | . | . | /
Cc1ccc(NC(=O)c2cc(N3C(=O)C=CC3=O)ccc2Cl)cc1C | . | 294 | . | . | .
SMILES | Mtb betalactam | PfHsp40 rescue | ugtP null kill | RN4220 kill | Mtb BioA inh
O=c1c2cc(Br)ccc2nc(-c2ccc(Cl)cc2)n1O | . | . | 99 | 99 | .
Cc1cc(C(F)F)nn1CC(=O)NC1C(=O)N2C(C(=O)O)=C(CSc3nnnn3C)CSC12 (stereo not given) | . | . | 100 | 100 | /
COC(=O)C(C)C1C[C@]1(C)C(NC(=O)OCc1ccccc1)c1ccccc1 (stereo not given in full) | / | / | . | . | /
COC(=O)C1=C(c2ccc(Cl)c(C(F)(F)F)c2)CC2CCC1N2C(=O)NCc1ccc2c(c1)OCO2 (stereo not given) | / | / | . | . | /
Cc1ccc(SCCNC(=O)c2ccc(C)c([N+](=O)[O-])c2)cc1 | / | 48 | . | . | .
COc1cc([N+](=O)[O-])cc(/C=N/NC(=O)c2cncc(Br)c2)c1O | . | 780 | / | / | .
O=C(NC(=S)NNC(=O)c1cccs1)c1ccccc1 | . | . | . | . | .
CCC(C)C1CN=C(N)N1CCCc1cc(OC)c(OC)c(OC)c1 (stereo not given) | / | / | . | . | /
CCOc1ccc(C(=O)CC(Sc2ccc(C)cc2)C(=O)O)cc1 (stereo not given) | . | . | . | . | .
CCCC(O)=C1C(=O)CCCC1=NCCCCCC(=O)O | / | / | . | . | /
O=C1NC(=O)C(=Cc2ccccc2OCCOc2ccc([N+](=O)[O-])cc2)C(=O)N1 | / | 44.5 | . | . | /
Cn1c(=O)c(C(=O)NNC(=O)c2ccccc2Cl)c(O)c2ccccc21 | . | 82.2 | . | . | .
CCCCCNCc1ccc(Cl)cc1 | . | . | . | . | /
O=[N+]([O-])c1ccc(Sc2cccc[n+]2[O-])c2nonc12 | / | 683 | . | . | /
CCNc1nc(NC(C)C)nc(N(n2cnnc2)S(=O)(=O)c2ccc(C)cc2)n1 | . | . | 90 | . | /
COC(=O)C1=C(C(=O)OC)[C@]2(C3CC=CCNC(Cc4ccccc4)C(=O)N3Cc3ccccc3)C=CC1O2 (stereo not given in full) | / | / | . | . | /
FC(F)(F)c1cccc(NC(=S)NCC2COc3ccccc3O2)c1 (stereo not given) | . | . | 83 | . | .
O=c1sc(/C=N/Nc2ccccc2)c(Cl)n1Cc1ccccc1 | . | . | / | / | /
COc1ccc(C2CC(=O)C=C(c3cc4ccccc4s3)C2)cc1OC (stereo not given) | / | / | . | . | /
CCCc1cc(NCc2ccccn2)n2nc(C)c(-c3ccccc3)c2n1 | . | 67 | . | . | .
CCOc1ccc(N2C(=O)Nc3ccccc3C2(O)C(=O)NCc2ccc(C)cc2)cc1 (stereo not given) | . | . | + | . | /
C=CCOC(=O)C1=CC(c2cn(C(C)=O)c3ccccc23)CC(OCCCCO)O1 (stereo not given) | / | / | . | . | /
COc1cccc(/C=C/c2ccc3cccc(O)c3n2)c1 | . | 35 | . | . | .
CCCCCCCCOc1ccc(C2CC(=O)NC2=O)cc1 (stereo not given) | . | 66 | 93 | . | .
O=[N+]([O-])c1ccc2[nH]nc(-c3ccccc3)c2c1 | . | 41 | . | . | /
SMILES | Mtb betalactam | PfHsp40 rescue | ugtP null kill | RN4220 kill | Mtb BioA inh
N#Cc1ncc(N=Cc2ccc(N(CCCl)CCCl)cc2)s1 | / | . | . | . | .
S=C1NCC(Cc2ccccc2)N1CCc1cccc2ccccc12 (stereo not given) | / | / | . | . | /
CCCCN1C(=O)C(=O)NCC1C(C)O (stereo not given) | / | / | . | . | /
COc1cc([N+](=O)[O-])cc(C=NNC(=O)Cn2cncn2)c1O | / | / | . | . | /
N#CC(C#N)=NNc1ccc(-n2ccc(C(F)(F)F)n2)cc1 | . | 186.0 | / | / | .
C=CCNc1nc(-c2ccccn2)nnc1-c1ccccc1 | . | 354 | . | . | .
